Data reported in the supplement of paper PMC10849652.
The full data set covers some 7,900 targets. This sample favours those with a hit. About 0.6% of all pairs of compound and target were hits. A number with no mark means an inactive call.

Experiments:
Assay in all cases: log2 fold change, soluble protein after heating vs DMSO (PISA); higher = thermal stabilisation; K562 cells, 10 uM, 30 min; active = over 0.2 and 3.5 SD of the protein, either way, in both replicates (recomputed)
[1] = compound: CC1=C(C=C(C=C1)NC(=O)C2=CC(=CC=C2)C(C)(C)C#N)NC3=CC4=C(C=C3)N=CN(C4=O)C
Summary of the method: (§1)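 Values are thermal stability changes relative to control samples and are taken from duplicates. They are stated as log2 fold changes. Before quantification by TMTpro 16plex LC-MS/MS with equalised channel sums, K562 cells at 2×10^6 cells/mL were treated with 10 μM compound for 30 min, heated in aliquots for 3 min across 48°C-58°C, pooled, extracted in PBS with 0.5% NP-40 at 4°C, and centrifuged at 21,000xg for 90 min to give the soluble supernatant.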

[2] = compound: CC1=C(C=C(C=C1)NC(=O)C2=CC(=CC=C2)N(C)C)NC(=O)C3=CC=C(C=C3)O
Summary of the method: as §1

[3] = compound: CC1=CC=C(C=C1)SC2=C3C=C(SC3=CN=C2)C(=O)N
Summary of the method: as §1

[4] = compound: CC1=NC(=CC=C1)C2=C(N=C(N2)C(C)(C)C)C3=CC4=NC=CN=C4C=C3
Summary of the method: as §1

Nexturastat A = compound: CCCCN(Cc1ccc(C(=O)NO)cc1)C(=O)Nc1ccccc1 [Nexturastat A]
Summary of the method: as §1

vemurafenib = compound: CCCS(=O)(=O)Nc1ccc(F)c(C(=O)c2c[nH]c3ncc(-c4ccc(Cl)cc4)cc23)c1F [vemurafenib]
Summary of the method: as §1

[5] = compound: CCCS(=O)(=O)Nc1ccc(F)c(C(=O)c2c[nH]c3ncc(Cl)cc23)c1F
Summary of the method: as §1

[6] = compound: CCCc1cc(C)[nH]c(=O)c1CNC(=O)c1cc(-c2ccnc(N3CCN(C)CC3)c2)cc2c1cnn2C(C)C
Summary of the method: as §1

givinostat = compound: CCN(CC)Cc1ccc2cc(COC(=O)Nc3ccc(C(=O)NO)cc3)ccc2c1 [givinostat]
Summary of the method: as §1

barasertib = compound: CCN(CCCOc1ccc2c(Nc3cc(CC(=O)Nc4cccc(F)c4)[nH]n3)ncnc2c1)CCOP(=O)(O)O [barasertib]
Summary of the method: as §1

Chain of UniProt O43396 (O43396 whole entry, looked up): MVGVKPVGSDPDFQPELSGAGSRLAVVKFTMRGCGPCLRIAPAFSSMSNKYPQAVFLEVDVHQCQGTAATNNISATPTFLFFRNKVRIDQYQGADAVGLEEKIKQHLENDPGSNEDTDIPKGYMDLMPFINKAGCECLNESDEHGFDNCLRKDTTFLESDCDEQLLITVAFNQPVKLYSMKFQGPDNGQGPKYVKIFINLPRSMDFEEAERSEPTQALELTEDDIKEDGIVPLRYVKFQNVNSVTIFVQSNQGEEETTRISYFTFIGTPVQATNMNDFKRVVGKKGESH
Chain of UniProt P49754 (P49754 whole entry, looked up): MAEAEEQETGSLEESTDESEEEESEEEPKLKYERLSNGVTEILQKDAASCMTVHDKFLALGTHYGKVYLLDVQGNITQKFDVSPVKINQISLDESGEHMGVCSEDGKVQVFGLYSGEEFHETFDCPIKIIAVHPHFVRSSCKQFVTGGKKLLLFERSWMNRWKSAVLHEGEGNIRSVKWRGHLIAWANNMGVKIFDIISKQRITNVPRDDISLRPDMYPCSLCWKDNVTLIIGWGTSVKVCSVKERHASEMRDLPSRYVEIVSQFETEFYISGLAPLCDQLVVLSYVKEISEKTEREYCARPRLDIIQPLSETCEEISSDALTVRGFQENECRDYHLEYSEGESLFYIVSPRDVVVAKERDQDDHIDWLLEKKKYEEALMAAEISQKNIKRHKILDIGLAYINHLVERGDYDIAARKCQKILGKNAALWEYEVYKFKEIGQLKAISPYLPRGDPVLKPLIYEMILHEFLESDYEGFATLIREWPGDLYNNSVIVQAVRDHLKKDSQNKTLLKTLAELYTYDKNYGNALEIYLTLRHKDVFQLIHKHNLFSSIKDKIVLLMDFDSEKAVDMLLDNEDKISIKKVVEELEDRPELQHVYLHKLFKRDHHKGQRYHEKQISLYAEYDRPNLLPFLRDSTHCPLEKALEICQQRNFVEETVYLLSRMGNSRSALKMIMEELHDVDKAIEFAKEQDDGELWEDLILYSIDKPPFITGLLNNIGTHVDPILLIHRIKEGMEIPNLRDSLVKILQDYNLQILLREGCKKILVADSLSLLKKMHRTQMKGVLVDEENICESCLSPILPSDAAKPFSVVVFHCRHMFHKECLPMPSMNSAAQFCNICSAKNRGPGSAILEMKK
Chain of UniProt Q01081 (Q01081 whole entry, looked up): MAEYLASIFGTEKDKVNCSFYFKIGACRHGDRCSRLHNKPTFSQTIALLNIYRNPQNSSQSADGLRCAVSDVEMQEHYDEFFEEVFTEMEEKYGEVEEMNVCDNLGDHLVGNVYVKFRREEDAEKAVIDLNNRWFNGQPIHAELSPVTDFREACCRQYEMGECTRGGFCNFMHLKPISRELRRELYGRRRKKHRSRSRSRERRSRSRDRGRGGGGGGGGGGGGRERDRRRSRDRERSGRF
Chain of UniProt Q641Q2 (Q641Q2 whole entry, looked up): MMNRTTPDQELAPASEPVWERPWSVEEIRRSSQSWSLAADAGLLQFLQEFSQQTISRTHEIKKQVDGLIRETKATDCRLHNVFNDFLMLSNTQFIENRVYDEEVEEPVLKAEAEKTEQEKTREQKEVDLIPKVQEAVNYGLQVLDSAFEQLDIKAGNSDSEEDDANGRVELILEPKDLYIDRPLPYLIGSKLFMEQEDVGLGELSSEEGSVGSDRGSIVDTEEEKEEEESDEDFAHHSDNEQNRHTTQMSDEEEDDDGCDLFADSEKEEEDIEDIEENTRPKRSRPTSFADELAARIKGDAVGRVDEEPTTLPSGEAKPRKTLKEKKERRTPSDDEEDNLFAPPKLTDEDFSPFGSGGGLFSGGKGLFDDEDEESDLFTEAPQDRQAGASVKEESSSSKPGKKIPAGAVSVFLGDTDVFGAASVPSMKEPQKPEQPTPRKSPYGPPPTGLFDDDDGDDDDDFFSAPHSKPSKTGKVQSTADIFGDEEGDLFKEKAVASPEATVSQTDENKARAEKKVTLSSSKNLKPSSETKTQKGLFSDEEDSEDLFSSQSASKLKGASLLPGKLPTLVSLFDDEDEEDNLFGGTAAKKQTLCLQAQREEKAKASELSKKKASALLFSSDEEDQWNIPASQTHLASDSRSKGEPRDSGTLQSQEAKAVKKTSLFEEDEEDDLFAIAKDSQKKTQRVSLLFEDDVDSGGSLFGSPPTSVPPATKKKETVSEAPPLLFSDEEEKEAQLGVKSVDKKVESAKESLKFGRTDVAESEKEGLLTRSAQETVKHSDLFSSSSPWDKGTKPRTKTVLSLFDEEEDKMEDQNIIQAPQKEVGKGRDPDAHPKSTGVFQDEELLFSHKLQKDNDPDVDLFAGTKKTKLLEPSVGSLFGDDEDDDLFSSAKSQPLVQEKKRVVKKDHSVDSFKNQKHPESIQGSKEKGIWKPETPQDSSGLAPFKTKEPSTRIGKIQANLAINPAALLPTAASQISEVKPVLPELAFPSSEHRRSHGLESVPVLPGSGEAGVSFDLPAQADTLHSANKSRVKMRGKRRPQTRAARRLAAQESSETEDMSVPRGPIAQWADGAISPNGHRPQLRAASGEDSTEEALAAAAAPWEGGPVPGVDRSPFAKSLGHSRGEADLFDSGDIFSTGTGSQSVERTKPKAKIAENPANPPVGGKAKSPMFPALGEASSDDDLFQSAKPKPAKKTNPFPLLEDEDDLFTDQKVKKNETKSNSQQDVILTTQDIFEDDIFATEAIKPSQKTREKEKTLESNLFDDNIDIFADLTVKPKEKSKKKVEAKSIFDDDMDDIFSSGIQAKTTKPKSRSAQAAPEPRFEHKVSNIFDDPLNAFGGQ
Chain of UniProt O00258 (O00258 whole entry, looked up): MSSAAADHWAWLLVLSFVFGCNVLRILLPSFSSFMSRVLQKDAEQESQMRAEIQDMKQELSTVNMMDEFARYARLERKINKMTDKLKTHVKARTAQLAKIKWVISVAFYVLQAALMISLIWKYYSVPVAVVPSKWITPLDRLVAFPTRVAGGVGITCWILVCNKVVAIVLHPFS
Chain of UniProt Q6ZXV5 (Q6ZXV5 whole entry, looked up): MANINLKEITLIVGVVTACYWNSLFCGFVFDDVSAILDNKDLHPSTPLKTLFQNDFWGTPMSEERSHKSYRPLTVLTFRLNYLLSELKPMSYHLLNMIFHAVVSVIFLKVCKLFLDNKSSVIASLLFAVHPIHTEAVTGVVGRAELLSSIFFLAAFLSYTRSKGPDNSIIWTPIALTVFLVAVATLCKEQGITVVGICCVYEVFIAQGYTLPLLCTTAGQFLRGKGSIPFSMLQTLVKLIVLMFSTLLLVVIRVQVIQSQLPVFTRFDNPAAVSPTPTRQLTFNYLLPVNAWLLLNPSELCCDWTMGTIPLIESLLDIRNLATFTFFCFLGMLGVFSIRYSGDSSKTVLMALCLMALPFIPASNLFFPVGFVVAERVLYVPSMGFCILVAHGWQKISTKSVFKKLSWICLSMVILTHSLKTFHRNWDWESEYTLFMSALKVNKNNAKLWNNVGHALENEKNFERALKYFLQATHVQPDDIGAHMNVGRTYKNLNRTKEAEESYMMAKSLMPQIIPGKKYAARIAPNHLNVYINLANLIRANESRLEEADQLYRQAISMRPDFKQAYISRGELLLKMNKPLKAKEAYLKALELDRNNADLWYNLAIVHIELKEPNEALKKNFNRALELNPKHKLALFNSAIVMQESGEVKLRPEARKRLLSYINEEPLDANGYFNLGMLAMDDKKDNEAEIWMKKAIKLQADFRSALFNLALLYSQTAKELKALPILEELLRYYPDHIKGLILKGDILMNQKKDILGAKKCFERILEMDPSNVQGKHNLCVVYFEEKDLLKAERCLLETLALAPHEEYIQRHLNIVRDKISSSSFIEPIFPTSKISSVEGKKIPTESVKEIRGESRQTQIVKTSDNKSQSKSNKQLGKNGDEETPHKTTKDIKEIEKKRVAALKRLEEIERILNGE
Chain of UniProt Q9Y2I8 (Q9Y2I8 whole entry, looked up): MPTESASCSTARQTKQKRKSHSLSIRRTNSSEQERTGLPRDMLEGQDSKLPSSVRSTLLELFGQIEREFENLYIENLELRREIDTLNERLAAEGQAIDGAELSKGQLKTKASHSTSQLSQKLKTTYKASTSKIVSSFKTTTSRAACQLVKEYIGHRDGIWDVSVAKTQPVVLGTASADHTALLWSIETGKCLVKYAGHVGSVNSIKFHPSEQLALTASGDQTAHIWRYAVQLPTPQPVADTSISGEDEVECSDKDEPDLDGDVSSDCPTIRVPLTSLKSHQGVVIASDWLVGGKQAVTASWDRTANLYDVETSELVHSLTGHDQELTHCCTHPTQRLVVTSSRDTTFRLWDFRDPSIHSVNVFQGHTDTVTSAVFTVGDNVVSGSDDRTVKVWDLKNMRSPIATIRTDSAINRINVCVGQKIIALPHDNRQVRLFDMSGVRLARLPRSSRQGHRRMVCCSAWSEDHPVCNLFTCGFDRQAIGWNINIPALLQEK
Chain of UniProt Q9H3M7 (Q9H3M7 whole entry, looked up): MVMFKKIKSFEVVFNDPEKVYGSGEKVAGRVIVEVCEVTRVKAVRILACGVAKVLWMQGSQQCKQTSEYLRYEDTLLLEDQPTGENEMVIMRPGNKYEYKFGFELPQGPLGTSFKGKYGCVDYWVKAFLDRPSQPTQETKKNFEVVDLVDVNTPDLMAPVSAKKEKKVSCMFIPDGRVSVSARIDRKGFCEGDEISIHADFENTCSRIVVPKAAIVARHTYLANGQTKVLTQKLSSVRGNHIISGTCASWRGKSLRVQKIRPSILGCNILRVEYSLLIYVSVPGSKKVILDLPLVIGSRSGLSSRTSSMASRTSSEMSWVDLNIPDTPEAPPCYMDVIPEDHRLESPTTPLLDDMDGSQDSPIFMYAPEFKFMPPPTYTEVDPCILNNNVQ
Chain of UniProt Q15388 (Q15388 whole entry, looked up): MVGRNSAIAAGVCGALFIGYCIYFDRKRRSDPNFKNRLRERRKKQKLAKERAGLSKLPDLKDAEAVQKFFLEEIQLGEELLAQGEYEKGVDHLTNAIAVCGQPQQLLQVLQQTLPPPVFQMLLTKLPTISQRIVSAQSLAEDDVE

Target	log2 fold change [1]	log2 fold change [2]	log2 fold change [3]	log2 fold change [4]	log2 fold change (Nexturastat A)	log2 fold change (vemurafenib)	log2 fold change [5]	log2 fold change [6]	log2 fold change (givinostat)	log2 fold change (barasertib)
XPOT (UniProt O43592)	0.018	-0.031	0.023	0.029	-0.012	0.039	0.128	0.014	0.007	0.08
TMEM87B (UniProt Q96K49)	-0.018	-0.013	0.112	-0.008	-0.059	-0.048	-0.028	0.008	-0.063	0.048
TRAPPC8 (UniProt Q9Y2L5)	0.079	-0.036	-0.009	-0.022	0.024	0.026	0.066	0.012	0.066	0.033
TXNL1 (UniProt O43396)	0.02	-0.105	0.007	0.098	0.117	0.037	0.079	0.015	0.114	0.045
UGDH (UniProt O60701)	0.039	-0.005	0.028	0.083	-0.064	0.043	0.102	-0.097	0.031	0.079
WRB (UniProt O00258)	-0.046	-0.11	-0.007	-0.023	-0.25 (active)	0.108	-0.037	-0.074	0.032	-0.014
WDR46 (UniProt O15213)	0.039	-0.021	-0.001	-0.102	0.216	-0.135	-0.026	0.136	-0.05	-0.064
UTP3 (UniProt Q9NQZ2)	-0.016	0.008	-0.094	-0.048	0.308	0.004	0.022	0.101	0.075	-0.08
UBC (UniProt P0CG48)	0.007	-0.091	-0.001	-0.032	0.151	-0.016	-0.08	-0.017	0.028	-0.018
USP7 (UniProt Q93009)	0.054	-0.046	0.007	0.012	0.015	0.036	0.068	0	0.083	0.073
UBE2E3 (UniProt Q969T4)	0.028	-0.059	0.053	0.08	-0.098	-0.013	0.08	0.022	0.116	0.013
TP53BP1 isoform 2 (UniProt Q12888)	-0.02	-0.032	0	-0.022	0.045	0	0.02	0.056	0.019	0.022
VPS52 (UniProt Q8N1B4)	-0.071	-0.001	-0.009	0.005	0.079	0.023	0.006	0.048	-0.004	0.054
WDR37 isoform 2 (UniProt Q9Y2I8)	0.013	0.068	-0.019	-0.138	0.039	0.01	0.012	0.028	-0.018	0.04
WASHC2A (UniProt Q641Q2)	-0.053	-0.012	-0.039	-0.014	0.004	-0.041	-0.005	0.085	0.004	0.032
TXNIP (UniProt Q9H3M7)	-0.04	0.003	-0.115	0.034	0.177	-0.005	-0.079	0.001	-0.06	0.033

Target	log2 fold change [1]	log2 fold change [2]	log2 fold change [3]	log2 fold change [4]	log2 fold change (Nexturastat A)	log2 fold change (vemurafenib)	log2 fold change [5]	log2 fold change [6]	log2 fold change (givinostat)	log2 fold change (barasertib)
TSFM (UniProt P43897)	0.253	-0.167	0.021	0.11	-0.057	0.08	0.034	0.181	0.041	0.075
U2AF1 isoform 2 (UniProt Q01081)	-0.011	-0.078	-0.01	0.091	0.011	0.074	0.071	-0.009	0.022	0.009
VPS41 (UniProt P49754)	0.015	0.003	0.004	-0.028	0.108	-0.051	0.025	-0.03	-0.013	-0.02
TRMT61A (UniProt Q96FX7)	0	0.056	-0.013	-0.083	0.204	-0.119	-0.009	0.114	0.038	-0.091
TXNRD1 (UniProt Q16881)	0.032	0.006	0.021	0.039	-0.051	0.024	0.007	-0.035	0.011	0.024
USP34 (UniProt Q70CQ2)	-0.02	-0.094	0.077	0	-0.12	0.08	0.032	0.052	0.094	0.069
TMTC3 (UniProt Q6ZXV5)	-0.05	-0.009	0.019	0.007	0.067	-0.052	0.013	-0.013	-0.032	0.032
TOMM20 (UniProt Q15388)	0.058	0.044	0.04	-0.019	0.019	-0.024	0.092	0.026	0.011	0.021
VPS28 (UniProt Q9UK41)	0.029	-0.044	0.055	0.004	-0.018	0.041	-0.008	-0.074	-0.024	0.061
VPS51 (UniProt Q9UID3)	0	-0.031	-0.045	0.017	0.032	0.034	0.021	0.032	0.071	0.059
UGGT1 (UniProt Q9NYU2)	-0.001	0.004	0.001	-0.018	0.014	0	0.003	0.024	0.02	0
VDAC1 (UniProt P21796)	-0.025	0.02	0.025	0.012	-0.028	0.015	0.018	-0.005	-0.001	-0.017
VARS2, A0A0G2JL52	-0.003	0.005	-0.025	0.012	0.005	0.03	0.047	-0.018	-0.015	0.052
TNPO2 (UniProt O14787)	0.052	-0.01	0.073	0.015	0.021	0.061	0.11	0.007	0.083	0.054
WASH2P (UniProt Q6VEQ5)	-0.001	-0.034	0.019	0	0.139	0.03	-0.01	0.026	-0.007	0.043
